Screening results as filed in PubChem BioAssay.
BRCT inh red: qHTS Assay for Inhibitors of BRCT-Phosphoprotein Interaction (Red Fluorophore); Breast cancer type 1 susceptibility protein (Homo sapiens), P38398; BRCT-phosphopeptide binding, red fluorescence polarization; Potency, µM (doses to about 76.9 µM), usual class: inhibitors; 0.03% of 75,000 active
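Fluorescence polarization: 100 nM His-tagged BRCA1 BRCT with 100 nM TAMRA-labelled phospho-BACH1 decapeptide, phosphate buffer pH 7.3 with 150 mM NaCl, DTT, 0.01% Tween 20; 12 min RT. Binding inhibition seen as FP decrease.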
DNA Pol III inh: qHTS Assay for Inhibitors of DNA Polymerase III Holoenzyme System. AID 603, 2007. Potency, µM (titrated, usually from 57.1 µM). reconstituted DNA polymerase III holoenzyme replication, biochemical. 0.25% of 71,000 active
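Reconstituted *E. coli* holoenzyme (0.35 nM Pol III, 1 nM beta, 154 nM SSB, 2 nM primase) was preincubated with compound for 15 min at RT. Synthesis on 1.4 nM ssM13Gori ran 35 min, then was stopped with PicoGreen/EDTA and read as dsDNA fluorescence.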
ALOX15 inhib: qHTS Assay for Inhibitors of 15-hLO (15-human lipoxygenase); AID 887, 2007; Potency, µM (titrated, usually from 57.1 µM), most hits filed as inhibitors; 1.4% of 74,000 active; purified 15hLO-1, xylenol orange hydroperoxide absorbance; further: nearly all actives have a fitted effect of over 55% in size
Target sequence (P16050 whole entry, looked up): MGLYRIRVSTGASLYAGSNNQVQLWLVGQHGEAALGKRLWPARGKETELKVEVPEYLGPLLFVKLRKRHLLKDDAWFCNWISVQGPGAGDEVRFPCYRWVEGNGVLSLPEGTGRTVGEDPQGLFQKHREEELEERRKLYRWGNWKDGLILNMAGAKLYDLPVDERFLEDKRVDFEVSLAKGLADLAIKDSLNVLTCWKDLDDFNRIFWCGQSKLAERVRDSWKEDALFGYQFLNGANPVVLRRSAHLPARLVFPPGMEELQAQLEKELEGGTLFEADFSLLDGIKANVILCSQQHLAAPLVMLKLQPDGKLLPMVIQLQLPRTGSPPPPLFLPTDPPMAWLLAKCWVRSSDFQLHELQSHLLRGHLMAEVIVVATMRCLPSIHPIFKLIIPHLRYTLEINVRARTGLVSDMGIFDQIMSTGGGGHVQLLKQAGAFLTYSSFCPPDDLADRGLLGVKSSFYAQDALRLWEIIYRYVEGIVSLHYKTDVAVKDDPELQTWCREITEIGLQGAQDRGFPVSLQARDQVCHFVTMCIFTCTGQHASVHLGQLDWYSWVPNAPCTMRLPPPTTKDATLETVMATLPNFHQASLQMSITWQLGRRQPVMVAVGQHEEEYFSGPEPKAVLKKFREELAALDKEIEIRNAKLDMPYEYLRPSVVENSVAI
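Purified human 15hLO-1 (40 nM) in 25 mM Hepes pH 7.5, 0.01% Triton X-100, preincubated 15 min RT with compound, then 50 uM arachidonic acid for 6 min. Hydroperoxide read by ferrous/xylenol orange, 30 min; 573/405 nm absorbance ratio gave progress.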
Hsp90 Hop PPI: qHTS Assay for Disrupters of an Hsp90 Co-Chaperone Interaction. Hsp90 C-terminal peptide / TPR2A (Hop) interaction, human. AlphaScreen TPR2A-His6 binding biotin-Hsp90 C-terminal peptide. Potency, µM (series often up to 57 µM). 0.44% of 71,000 active. AID 595, 2007; active means well fitted curve in either direction with a large enough effect; inconclusive means small, poorly fitted or top-dose-only effect, or another doubt
BRCT PPI green: qHTS Assay for Inhibitors of BRCT-Phosphoprotein Interaction (Green Fluorophore); BRCA1 BRCT-phosphopeptide binding, green fluorescence polarization; AID 875, 2007; 0.05% of 75,000 active; Potency, µM (top dose mostly 76.9 µM), most hits filed as inhibitors
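Fluorescence polarization: His-tagged BRCT (~35 kDa BRCA1 C-terminus, 250 nM) bound to 100 nM fluorescein-labeled phosphorylated 10-aa BACH1 peptide, pH 7.3 phosphate buffer with DTT and Tween 20. Compounds incubated 12 min at room temperature; inhibition read as lowered polarization.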
TsaE inh: qHTS Assay for Inhibitors of YjeE; 0.05% of 71,000 active; Potency, µM; tRNA threonylcarbamoyladenosine biosynthesis protein TsaE (Escherichia coli (strain …; AID 605, 2007; purified YjeE enzyme, qHTS inhibition assay
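Purified YjeE (10 uM) with BODIPY Texas Red-labeled ADP probe (2 uM); compounds pin-transferred, 15 min at room temperature. Binding inhibition read as decreased fluorescence polarization; ADP titration as control.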
Hsp90 TPR2A CRC: Confirmation Concentration-Response Assay and Counterscreen for Disrupters of an Hsp90 Co-Chaperone Interaction. 100% of 45 active. AlphaScreen TPR2A-His6 / biotin-Hsp90 peptide binding. shares compounds with Hsp90 Hop PPI. activity, negative = inhibition, % at 40 µM or 46 µM, hits read low;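 active means compound lowering the Hsp90 and TPR2A binding signal, whether or not the linker counterscreen also flagged it as an artifact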
Each line names hits and unclear results; the compound was inactive in the other large screens (follow-up assays come after a bar, where shown); [ ] = another dose, or the depositor's remark. Rows were chosen to be rich in hits. Some 1.9% of all compounds tested hit in one or more screens of this group. Unless noted, the call rests on the fitted dose curve; in most records, active means well fitted curve in the direction sought with a large enough effect; inconclusive means small, poorly fitted or top-dose-only effect, or another doubt; inactive means no such curve, though single readings can be large; an effect the other way counts as inactive or inconclusive.

CCCc1nnc(NC(=O)C2CCCO2)s1 (configuration not stated)	none
C#CCN1C(C)=C(C(=O)OC)[C@@H](c2cccc([N+](=O)[O-])c2)C(C(=O)OCC)=C1C	none
CCN1CCC[C@@H]1CNC(=O)c1c(OC)ccc(I)c1O	none (no result: BRCT inh red, ALOX15 inhib, BRCT PPI green)
Cc1ccc(S(=O)(=O)NC(=O)c2cc(C)n(CCCn3ccnc3)c2C)cc1	Hsp90 Hop PPI 3.98µM | Hsp90 TPR2A CRC -99.9[alpha-screen platform artifact]
OCc1ccnc2c(O)cccc12	Hsp90 Hop PPI 3.2µM | Hsp90 TPR2A CRC -100[alpha-screen platform artifact]
O=c1ccn([C@H]2O[C@H](CO)[C@@H](O)[C@@H]2O)c(=O)[nH]1	none (no result: BRCT inh red, ALOX15 inhib, BRCT PPI green)
O=C(CSc1cccc2cccnc12)N1CCCC1	Hsp90 Hop PPI 10µM | Hsp90 TPR2A CRC -98.5[alpha-screen platform artifact]
COc1cc(NCC[C@@H]2CCCCN2)c2ncccc2c1	none
CCOC(=O)CCCCC(=O)c1[nH]c(=O)[nH]c1CSc1nc(C)cc(=O)[nH]1	Hsp90 Hop PPI 1µM | Hsp90 TPR2A CRC -100[alpha-screen platform artifact]
CC(C)C[C@H](NC(=O)[C@@H](O)[C@@H](N)Cc1ccccc1)C(=O)O	none
O=C(Nc1cccc(C(=O)N2CCOCC2)c1)c1ncn[nH]1	Hsp90 Hop PPI 25µM | Hsp90 TPR2A CRC -83[alpha-screen platform artifact]
O=C(NCCCn1ccnc1)Nc1ccc(Cl)c(Cl)c1	Hsp90 Hop PPI 7.9µM | Hsp90 TPR2A CRC -98[alpha-screen platform artifact]
CC(=O)O[C@@H]1C[C@]2(C)[C@H](C[C@@H](O)[C@H]3[C@@]4(C)CC[C@@H](O)[C@@H](C)[C@@H]4CC[C@@]32C)/C1=C(\CCC=C(C)C)C(=O)O	none
CC1(C)N=C(N)N=C(N)N1c1cccc(CSc2ccccc2)c1	none
CN1CCc2nc(SCCOc3ccccc3)c(C#N)cc2C1	ALOX15 inhib 3.2µM
CC(=O)c1ccc(NC(=O)c2ccc(S(=O)(=O)N3CCCC3)cc2)cc1	none
C[C@H](CCC(=O)NN)[C@@H]1CC[C@@H]2[C@H]3CC[C@H]4C[C@@H](O)CC[C@@]4(C)[C@@H]3CC[C@]21C	none
O[Si@](CCCN1CCCCC1)(c1ccc(F)cc1)C1CCCCC1	none
CCOC(=O)CCCCC(=O)c1[nH]c(=O)[nH]c1CSc1nc2ccccc2[nH]1	Hsp90 Hop PPI 2.5µM | Hsp90 TPR2A CRC -100[alpha-screen platform artifact]
O=C(N/N=C1/C[C@@H](O)[C@@H](O)[C@@H]2[C@H]3C(=O)N(c4ccc(F)cc4F)C(=O)[C@@H]3CC[C@@H]12)OCc1ccccc1	none (no result: DNA Pol III inh, Hsp90 Hop PPI, TsaE inh)
CC1=CC(C)(C)N2C(=O)C3(N=C(N)NC(Nc4ccccc4)=N3)c3cc(C)cc1c32 (configuration not stated)	ALOX15 inhib 25µM
O=c1ccn([C@@H]2O[C@@H](COP(=O)(O)OP(=O)(O)O)[C@H](O)[C@@H]2O)c(=O)[nH]1	none
Cc1cc(C)n(-c2nnc(C)c(=O)[nH]2)n1	Hsp90 Hop PPI 1.58µM | Hsp90 TPR2A CRC -99.9[alpha-screen platform artifact]
CN1CCN(Cc2cc(COCc3ccccc3)c3cccnc3c2O)CC1	Hsp90 Hop PPI 1.6µM | Hsp90 TPR2A CRC -100[alpha-screen platform artifact]
Cc1ccc(S(=O)(=O)CCc2nnc(NC(=O)c3ccccn3)s2)cc1	Hsp90 Hop PPI 6.3µM | Hsp90 TPR2A CRC -100[alpha-screen platform artifact]
CN(C)c1ncc2nc(CCc3ccccc3)c(=O)n(-c3ccccc3)c2n1	ALOX15 inhib inconclusive, Hsp90 Hop PPI 20µM
CN(C)C(=O)CSc1cccc2cccnc12	Hsp90 Hop PPI inconclusive
O=C(CN1CC(=O)Oc2ccccc21)OCC(=O)c1ccccc1	Hsp90 Hop PPI 3.2µM | Hsp90 TPR2A CRC -100[alpha-screen platform artifact]
CC[C@@H]1CN2CCc3cc(OC)c(OC)cc3[C@H]2C[C@@H]1C[C@@H]1NCCc2cc(OC)c(OC)cc21	none
OC[C@@H]1O[C@@H](n2cnc3cncnc32)[C@@H](O)[C@H]1O	none
